Data: PubChem BioAssay AID588591 (National Center for Advancing Translational Sciences (NCATS), 2011)
“And” between values parts separate entries of the source, which are not always exact repeats. Identical values can stand only once. The whole screen tested about 390,000 compounds, of which about 4,700 (1.2%) were called active. A call without a number means that no potency is given here. Roughly 4% stayed inconclusive and do not appear here. Calls come from the whole dose curve; as a rule, active = well fitted inhibition curve with a large enough effect; inconclusive = small, poorly fitted or top-dose-only effect, or another doubt; inactive = no such curve, though single readings can be large or run the other way. The sample as a whole holds a higher share of actives than the screen did. More than one record can exist for a structure, and the calls need not agree.

molecular target: DNA polymerase eta (Homo sapiens) (UniProt Q9Y253); experiment: qHTS for Inhibitors of Polymerase Eta; details: recombinant Pol eta, fluorescent DNA replication assay; series mostly up to 114 µM
How it was run: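 Pol eta (10 nM) was preincubated with compounds for 15 min at room temperature, after which fluorescent replication substrate (50 nM final) was added to start the reaction. Fluorescence was read kinetically at 0 and 10 min.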
Potency is the fitted concentration of half-maximal effect.

DNA polymerase eta (Homo sapiens), sequence (Q9Y253 whole entry, looked up): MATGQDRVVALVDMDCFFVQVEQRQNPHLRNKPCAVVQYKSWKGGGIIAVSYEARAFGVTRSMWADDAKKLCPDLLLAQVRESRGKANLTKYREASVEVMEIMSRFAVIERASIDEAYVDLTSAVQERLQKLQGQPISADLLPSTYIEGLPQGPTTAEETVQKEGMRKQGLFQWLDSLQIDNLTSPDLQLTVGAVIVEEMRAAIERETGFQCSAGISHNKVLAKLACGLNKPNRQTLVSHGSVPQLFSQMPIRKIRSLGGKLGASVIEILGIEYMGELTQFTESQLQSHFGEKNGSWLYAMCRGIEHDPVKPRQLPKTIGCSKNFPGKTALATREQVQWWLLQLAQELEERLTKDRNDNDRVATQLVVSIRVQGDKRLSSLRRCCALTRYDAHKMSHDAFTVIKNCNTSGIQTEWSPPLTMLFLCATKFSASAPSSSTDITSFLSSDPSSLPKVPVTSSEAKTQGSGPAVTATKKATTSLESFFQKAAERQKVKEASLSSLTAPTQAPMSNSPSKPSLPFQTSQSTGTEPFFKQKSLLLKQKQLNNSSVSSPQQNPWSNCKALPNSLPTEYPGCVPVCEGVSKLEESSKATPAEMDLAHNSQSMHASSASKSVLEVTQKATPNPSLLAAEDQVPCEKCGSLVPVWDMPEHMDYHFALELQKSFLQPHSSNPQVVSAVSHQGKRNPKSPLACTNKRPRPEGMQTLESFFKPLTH

Row | SMILES | Potency
1 | C=CCC1=C/C(=C\c2c(N)n3nc(CC(=O)N4CCOCC4)sc3nc2=O)C=C(OC)C1=O | 31.6 µM (active)
2 | COc1ccc(C2C(=O)N(C3CCCCC3)CC(=O)N2Cc2ccccc2Cl)cc1OC (stereo not given) | inactive
3 | COc1ccc(OCCCC(=O)Nc2nnc(C3CCCO3)s2)cc1 (stereo not given) | inactive
4 | Cc1cc(C)c(C(=O)CSc2nc(C)cc(=O)[nH]2)c(C)c1 | inactive
5 | COc1ccc(C)cc1NC(=O)CN1c2cccc3cccc(c23)S1(=O)=O | inactive
6 | Cc1cc(O)c(C(=O)/C=C/c2c(F)c(F)c(F)c(F)c2F)c(=O)o1 | 35.5 µM (active)
7 | CCOC(=O)c1c(SCC(=O)Nc2cccc(C)c2C)nc(=O)[nH]c1C | inactive
8 | CCOc1ccc(-c2cc3nc(C4CCN(C(=O)OC(C)(C)C)CC4)c(C(=O)Nc4cccc(CC)c4)cn3n2)cc1 | inactive
9 | O=C(Nc1nnc(S(=O)(=O)N2CCCCCC2)s1)c1cccc(Br)c1 | inactive
10 | Cc1nnc(SCC(=O)Nc2ccc(S(=O)(=O)Nc3ccc(Cl)nn3)cc2)s1 | 20 µM (active)
11 | Cc1ccc2nc(COc3cccc(NC(=O)Nc4ccc(C)c(Cl)c4)c3)cc(=O)n2c1 | inactive
12 | Cc1cc(NC(=O)CSc2ncc(C(=O)Nc3ccc(Cl)cc3)c(=O)n2C)no1 | inactive
13 | CCCCSc1ncnc2c1sc1nc(N3CCOCC3)c3c(c12)CCCC3 | inactive
14 | Cc1ccc(S(=O)(=O)n2nc(C)c(S(=O)(=O)N3CCCCCC3)c2C)cc1 | inactive
15 | CCOC(=O)c1ccc(NC(=O)Cn2c(=O)cc(C)c3c(C)nn(-c4cccc(F)c4)c32)cc1 | inactive
16 | Cc1cccc(CC(=O)N2CC(=O)Nc3ccc(F)cc3C2c2ccccc2)c1 (stereo not given) | inactive
17 | O=C(c1ccc(O)cc1)c1ccc(C(=O)O)c(C(=O)O)c1 | 39.8 µM (active)
18 | CCN(CC)CCOc1ccc2c(c1)C(=NNC(=O)c1ccccn1)c1cc(OCCN(CC)CC)ccc1-2 | 22.4 µM (active)
19 | O=C(CN1c2ccccc2S(=O)(=O)c2ccccc21)Nc1cccc(C(F)(F)F)c1 | inactive
20 | COc1ccccc1CNC(=O)c1ccc(-n2c(C)cc3c2CCCC3)cc1 | inactive
21 | CN=C1S/C(=C\c2c(OC)cc(OC)cc2OC)C(=O)N1C | inactive
22 | Cc1ccc(-n2ncc3c(=O)n(Cc4cccc(C(F)(F)F)c4)cnc32)cc1C | inactive

Row | SMILES | Potency
23 | Cc1c(OC(C)C(=O)N[C@@H](Cc2ccccc2)C(=O)O)ccc2c3c(c(=O)oc12)CCCC3 (stereo not given in full) | inactive
24 | O=C(CC1N=C2c3ccccc3N=C(SCc3cccc(Cl)c3)N2C1=O)NCc1ccc2c(c1)OCO2 (stereo not given) | inactive
25 | CN1CCOC1c1ccc(C2OCCN2C)cc1 (stereo not given) | 20 µM (active)
26 | Cc1ccc(N(Cc2ccccc2O)C(=O)c2ccccc2F)cc1 | inactive
27 | Cc1oc2c(C)c3oc(=O)c(CC(=O)N[C@@H](CC(C)C)C(=O)N[C@@H](Cc4ccccc4)C(=O)O)c(C)c3cc2c1C | 20 µM (active)
28 | CC(C)C(=O)Nc1nc2c(s1)CC(C(C)(C)C)CC2 (stereo not given) | inactive
29 | Cc1ccc(CNC(=O)c2c(O)nc3c(C)cccn3c2=O)cc1 | inactive
30 | Cc1ccc(C(=O)O)cc1-c1ccc(/C=C2\SC(=O)N(CC(=O)Nc3ccc4c(c3)OCO4)C2=O)o1 | 4.47 µM (active)
31 | CC(=O)N1CCc2cc(Br)cc(S(=O)(=O)CCC(=O)NCCc3ccc(Cl)cc3)c21 | inactive
32 | O=C1OC(C(=O)Nc2cccc(Br)c2)Cc2ccccc21 (stereo not given) | inactive
33 | CCOC(=O)c1sc(NC(=O)CSc2nc(O)c(Cc3ccccc3)c(=O)[nH]2)nc1C | inactive
34 | COc1ccc2[nH]c3c(C)c4cc[n+](C)cc4c(C)c3c2c1 | 1.12 µM (active)
35 | COc1ccc(N2C(=O)CC(Nc3ccc(F)cc3)C2=O)c([N+](=O)[O-])c1 (stereo not given) | inactive
36 | COc1ccc(-c2c(C)c3ccc(O)c(CN4CCN(C)CC4)c3oc2=O)cc1OC | inactive
37 | CCCn1c2ccccc2c2cnn(CC(=O)NCC3CCN(Cc4ccc(C)cc4)CC3)c(=O)c21 | inactive
38 | OC[C@H]1O[C@@H](n2cnc3c(NC4CCCC4)ncnc32)[C@H](O)[C@H]1O | inactive
39 | O=c1[nH]n(-c2ccc([N+](=O)[O-])cc2)c(=O)c2ccccc12 | 39.8 µM (active)
40 | CC1(c2ccccc2Cl)NC(=O)N(CC(=O)NC(=O)NCc2ccco2)C1=O (stereo not given) | inactive
41 | COCCn1c(SCC(=O)N2CCCCCC2)nc2c(c1=O)SCC2 | inactive
42 | CCc1ccccc1NC(=O)Cn1c(=O)n(CC2CCC(C(=O)NCCc3ccccc3)CC2)c(=O)c2ccccc21 (stereo not given) | inactive
43 | COc1ccc(-c2nc3c4ccccc4n(CC(=O)Nc4ccc(C(C)=O)cc4)c(=O)n3n2)cc1 | inactive
44 | CCOc1ccc(NC(=O)C(C)N2C(=O)c3ccccc3C2=O)cc1 (stereo not given) | inactive

Row | SMILES | Potency
45 | O=c1n(Cc2cccc(C(F)(F)F)c2)c2ccccc2c2nc(-c3ccccc3)nn12 | inactive
46 | CCOc1ccc(NC(=O)c2cc3c(=O)n(Cc4cccs4)ccc3nc2C)cc1 | inactive
47 | Cc1cc(-c2ccccc2)n2nc(-c3ccccc3)cc2n1 | inactive
48 | O=C(O)c1ccc(Nc2nc(-c3ccccc3)c3cc(Br)ccc3n2)cc1 | inactive
49 | Cc1ccc2[nH]c3c(=O)n(CC(=O)NC(C)C)ncc3c2c1 | inactive
50 | CC(C)(C)C(=O)OCc1nc(-c2ccc(O)c(O)c2)cs1 | 14.1 µM (active)
51 | CCOC(=O)c1c(C)[nH]c(C)c1S(=O)(=O)N(C)CC(=O)N1CCN(c2ccccc2)CC1 | inactive
52 | CCOC(=O)Cc1csc(SCc2cc(=O)oc3cc(O)ccc23)n1 | inactive
53 | C=CCC(CC=C)(C(N)=O)c1ccccc1 | inactive
54 | CCNC(=O)CC1C(=O)N(c2ccc(F)cc2)C(=O)N1Cc1ccc(C)cc1 (stereo not given) | inactive
55 | Cc1ccc(/C=C/C(=O)Nc2ccc([N+](=O)[O-])c(NC(=O)/C=C/c3ccc(C)o3)c2)o1 | 8.91 µM (active)
56 | CCOc1ccc(-n2nc3ccc(NC(=O)c4ccc(OC)c(Cl)c4)cc3n2)cc1 | inactive
57 | COc1cccc(C(=O)Nc2ccc(-c3cc(C(F)(F)F)nn3-c3ccccc3)cc2)c1 | inactive
58 | Cc1cc(O)c(C(c2ccccc2)N2CCN(c3ccccc3F)CC2)c(=O)n1Cc1ccco1 (stereo not given) | inactive
59 | COc1cc(Cl)c(NC(=O)C(NS(=O)(=O)c2cccs2)C(C)C)c(OC)c1 (stereo not given) | inactive
60 | COc1ccc(-c2nc3c(c(SCC(=O)Nc4ccc(C(=O)O)cc4)n2)Cc2ccccc2O3)cc1 | 7.94 µM (active)
61 | COc1cc(NS(=O)(=O)c2ccc(NC(=S)NC(=O)c3ccccc3)cc2)nc(OC)n1 | inactive
62 | CCC(CC)C(=O)Nc1ccc(S(=O)(=O)Nc2nccs2)cc1 | inactive
63 | CCOc1ccc(NC(=O)c2c(NC(=O)Cc3ccccc3)sc3c2CCC(C)C3)cc1 (stereo not given) | inactive
64 | CN(Cc1ccccc1)S(=O)(=O)c1ccc(F)c(C(=O)Nc2cccc(Cl)c2Cl)c1 | inactive
65 | CCN(CC)c1ccc(NC(=O)CN2CCN(CC(=O)Nc3ccc(Cl)cc3)CC2)cc1 | inactive
66 | CC(NC(=O)COC(=O)c1ccc(Cl)cc1O)c1ccc(F)cc1 (stereo not given) | inactive

Row | SMILES | Potency
67 | CC(=O)c1ccc(NC(=O)CSc2nc(-c3ccccc3F)nc3c2c(=O)n(C)c(=O)n3C)cc1 | inactive
68 | CC(=O)c1ccc(S(=O)(=O)Nc2ccc(-c3ccc4nncn4n3)cc2)cc1 | 20 µM (active)
69 | COc1cccc2c1cc1c(=O)n(CC(=O)N3CCN(c4ccccc4)CC3)nc(C)n12 | inactive
70 | Cc1cc(=O)c2cc(C(=O)Nc3cccc(C)c3C)ccc2[nH]1 | inactive
71 | COc1cccc(CNS(=O)(=O)c2ccc3c(c2)CC(C)N3C(=O)C2CCC2)c1 (stereo not given) | inactive
72 | Cc1c(C(=O)N(C)C)sc2c1c(=O)n(-c1ccc(F)cc1)c(=O)n2CC(=O)N(C)c1ccccc1 | inactive
73 | CC(C)c1ccc(Cn2c(COc3ccccc3)nc3ccccc32)cc1 | inactive
74 | CCN(c1ccc(Cl)cc1)S(=O)(=O)c1nnc(NC(=O)c2ccco2)s1 | 39.8 µM (active)
75 | CCCCOc1ccc(C(=O)Nc2cccc(-c3nc4ccccc4o3)c2C)cc1 | inactive
76 | O=C(CN1CCN(S(=O)(=O)/C=C/c2ccccc2)CC1)NC(=O)NCc1ccco1 | 79.4 µM (active)
77 | N#Cc1ccc(C2=CC(=O)C[C@H](c3ccc(Cl)cc3)C2)cc1 | inactive
78 | COc1ccc(CCC(=O)NCc2ccc3c(c2)CCN3C(=O)c2ccc(F)cc2)cc1 | inactive
79 | N#C/C(=C\c1ccc(O)c(O)c1)C(=O)NCc1ccccc1 | inactive and 11.2 µM (active)
80 | Cc1cccc(NC(=O)c2ccc(F)c(S(=O)(=O)N(C)C3CCCCC3)c2)c1 | inactive
81 | O=C(Nc1ccc(C(=O)OCc2cc(=O)n3nc(C4CC4)sc3n2)cc1)c1ccc(F)cc1 | inactive
82 | CCc1cccc(NC(=O)CN(C)S(=O)(=O)c2ccc3[nH]c4c(c3c2)CCCC4)c1 | inactive
83 | Cc1oc(-c2ccccc2F)nc1CN1CCC(C(=O)NCCc2ccc(Cl)cc2)CC1 | inactive
84 | COc1ccc(C(=O)Nc2cccc(/C=C(/CCC(=O)O)c3nc4ccccc4s3)c2)cc1 | 39.8 µM (active)
85 | O=C(CN1C(=O)CCn2nc(-c3ccccc3)cc21)NCc1ccccc1 | inactive
